# Source: PubChem BioAssay (NCATS)
# Unmarked numbers belong to inactive results. Records with an inconclusive call do not appear. A call without a number means that no potency is given here. Active and inactive are the calls of the source. Unless noted, the call rests on the fitted dose curve; in most records, active means well fitted curve in the direction sought with a large enough effect; inconclusive means small, poorly fitted or top-dose-only effect, or another doubt; inactive means no such curve, though single readings can be large; an effect the other way counts as inactive or inconclusive.
# Legend:
# [1] = qHTS for Inhibitors of Plasmodium falciparum (GB4) proliferation (AID 504315); further: nearly all actives have a fitted effect of over 50% in size; further: potency means the concentration at half of the fitted maximal effect
# Procedure, shortened: (§1)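 Parasite growth measured as SYBR Green DNA fluorescence (ex 485, em 535 nm) after overnight lysis following 72 h culture at 37 °C, 0.3% parasitemia, 2.5% hematocrit. Values normalized against DMSO and 0.29 uM artemisinin controls, with plate-stack correction.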
# [2] = qHTS for Inhibitors of Plasmodium falciparum (HB3) proliferation (AID 504318); further: nearly all actives have a fitted effect of over 60% in size; further: potency means the concentration at half of the fitted maximal effect
# Procedure, shortened: as §1
# [3] = target: Atrial natriuretic peptide receptor 1 (Homo sapiens) (UniProt P16066); test: Natriuretic polypeptide receptor (hNpr1) antagonism - Pilot CMLD screen (AID 1347052; calls by dose curve;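 further: cGMP level read as GloSensor luciferase luminescence after agonist stimulation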; further: potency means the concentration at half of the fitted maximal effect;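 on activity change, negative = inhibition: HEK293 cells with hNpr1 stimulated by hNppA peptide at 0.1 nM; series mostly up to about 9.2 µM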)
# Atrial natriuretic peptide receptor 1 (Homo sapiens), sequence (P16066 whole entry, looked up): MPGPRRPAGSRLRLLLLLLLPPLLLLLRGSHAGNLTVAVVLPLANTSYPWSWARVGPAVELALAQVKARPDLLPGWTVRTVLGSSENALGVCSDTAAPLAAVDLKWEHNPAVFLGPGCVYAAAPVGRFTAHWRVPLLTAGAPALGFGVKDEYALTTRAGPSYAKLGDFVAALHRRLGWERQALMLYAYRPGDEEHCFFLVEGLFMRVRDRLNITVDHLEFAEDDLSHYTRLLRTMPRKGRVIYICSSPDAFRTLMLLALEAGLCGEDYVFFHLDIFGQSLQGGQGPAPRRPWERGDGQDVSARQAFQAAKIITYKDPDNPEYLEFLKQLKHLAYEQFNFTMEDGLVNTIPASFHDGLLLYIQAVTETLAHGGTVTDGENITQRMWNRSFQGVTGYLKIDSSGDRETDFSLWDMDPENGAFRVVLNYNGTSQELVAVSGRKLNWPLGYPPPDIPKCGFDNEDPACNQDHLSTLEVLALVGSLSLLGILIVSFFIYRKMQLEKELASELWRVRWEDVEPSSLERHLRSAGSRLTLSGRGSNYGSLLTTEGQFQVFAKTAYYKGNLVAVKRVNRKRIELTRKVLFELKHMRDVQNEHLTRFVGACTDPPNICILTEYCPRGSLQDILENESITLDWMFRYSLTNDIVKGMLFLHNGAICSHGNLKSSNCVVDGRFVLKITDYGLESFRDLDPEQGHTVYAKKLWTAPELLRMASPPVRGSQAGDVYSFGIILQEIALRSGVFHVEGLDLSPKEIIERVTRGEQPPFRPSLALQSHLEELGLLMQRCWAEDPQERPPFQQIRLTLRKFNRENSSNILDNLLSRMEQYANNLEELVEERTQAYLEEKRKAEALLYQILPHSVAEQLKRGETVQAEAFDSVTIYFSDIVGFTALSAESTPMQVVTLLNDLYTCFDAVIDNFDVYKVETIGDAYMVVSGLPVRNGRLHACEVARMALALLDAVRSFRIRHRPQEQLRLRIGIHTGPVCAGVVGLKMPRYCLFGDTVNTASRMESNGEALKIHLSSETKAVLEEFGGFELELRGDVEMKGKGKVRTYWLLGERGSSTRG
# [4] = qHTS for Inhibitors of Plasmodium falciparum (7G8) proliferation (AID 504316); further: nearly all actives have a fitted effect of over 65% in size; further: potency means the concentration at half of the fitted maximal effect; on activity change, negative = inhibition: series mostly up to about 6.7 µM
# Procedure, shortened: as §1
# [5] = qHTS for Inhibitors of Plasmodium falciparum (CP250) proliferation (AID 504320); further: potency means the concentration at half of the fitted maximal effect
# Procedure, shortened: as §1
# [6] = target: Cytochrome P450 2C9 (Homo sapiens) (UniProt P11712); test: qHTS Assay for Inhibitors and Substrates of Cytochrome P450 2C9 (AID 883); further: nearly all actives have a fitted effect of over 60% in size
# Cytochrome P450 2C9 (Homo sapiens), sequence (P11712 whole entry, looked up): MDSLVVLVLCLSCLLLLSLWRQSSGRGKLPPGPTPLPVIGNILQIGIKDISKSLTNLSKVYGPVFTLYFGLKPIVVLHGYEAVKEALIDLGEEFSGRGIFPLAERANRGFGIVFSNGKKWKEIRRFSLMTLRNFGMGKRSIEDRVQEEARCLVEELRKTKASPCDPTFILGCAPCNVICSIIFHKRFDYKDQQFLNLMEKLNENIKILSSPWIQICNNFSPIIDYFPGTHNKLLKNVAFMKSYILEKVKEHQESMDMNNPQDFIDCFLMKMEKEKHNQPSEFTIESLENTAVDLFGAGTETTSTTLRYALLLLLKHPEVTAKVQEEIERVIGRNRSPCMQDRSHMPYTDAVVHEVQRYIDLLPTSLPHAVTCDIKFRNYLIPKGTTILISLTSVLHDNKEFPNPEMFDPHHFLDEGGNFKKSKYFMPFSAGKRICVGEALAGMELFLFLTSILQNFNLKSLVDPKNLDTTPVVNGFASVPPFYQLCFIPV
# Procedure, shortened: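 Inhibition of CYP2C9 is scored as loss of luminescence, with 57uM sulphaphenazole defining 100% inhibition. Substrate Luciferin-H is used at 100uM, equal to its KM; enzyme at 10nM in 25mM KPO4, 60 min at 37C with NADPH regeneration.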
# [7] = target: Cytochrome P450 3A4 (Homo sapiens) (UniProt P08684); test: qHTS Assay for Inhibitors and Substrates of Cytochrome P450 3A4 (AID 884); further: series mostly up to about 57 µM; nearly all actives have a fitted effect of over 50% in size
# Cytochrome P450 3A4 (Homo sapiens), sequence (P08684 whole entry, looked up): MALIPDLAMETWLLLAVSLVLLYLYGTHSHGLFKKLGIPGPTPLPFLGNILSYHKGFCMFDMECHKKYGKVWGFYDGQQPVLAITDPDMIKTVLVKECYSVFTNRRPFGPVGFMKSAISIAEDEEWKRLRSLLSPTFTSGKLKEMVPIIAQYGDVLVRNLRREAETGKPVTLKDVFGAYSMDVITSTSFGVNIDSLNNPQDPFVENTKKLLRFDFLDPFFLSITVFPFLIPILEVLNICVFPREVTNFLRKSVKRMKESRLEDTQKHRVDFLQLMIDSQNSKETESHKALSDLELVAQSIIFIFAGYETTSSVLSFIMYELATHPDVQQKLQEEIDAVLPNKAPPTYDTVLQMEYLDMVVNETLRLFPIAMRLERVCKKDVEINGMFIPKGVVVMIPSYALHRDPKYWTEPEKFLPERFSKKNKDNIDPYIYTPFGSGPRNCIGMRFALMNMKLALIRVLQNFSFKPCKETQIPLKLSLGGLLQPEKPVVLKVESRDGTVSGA
# Procedure, shortened: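 Luminescent readout of luciferin produced by CYP3A4 (20 nM) dealkylation of Luciferin-PPXE, 25 uM (its KM). NADPH-driven reaction ran 60 min at RT after 10 min compound preincubation; data scaled to 57 uM ketoconazole as 100% inhibition.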
# [8] = target: Cytochrome P450 2C19 (Homo sapiens) (UniProt P33261); test: qHTS Assay for Inhibitors and Substrates of Cytochrome P450 2C19 (AID 899); further: nearly all actives have a fitted effect of over 60% in size
# Cytochrome P450 2C19 (Homo sapiens), sequence (P33261 whole entry, looked up): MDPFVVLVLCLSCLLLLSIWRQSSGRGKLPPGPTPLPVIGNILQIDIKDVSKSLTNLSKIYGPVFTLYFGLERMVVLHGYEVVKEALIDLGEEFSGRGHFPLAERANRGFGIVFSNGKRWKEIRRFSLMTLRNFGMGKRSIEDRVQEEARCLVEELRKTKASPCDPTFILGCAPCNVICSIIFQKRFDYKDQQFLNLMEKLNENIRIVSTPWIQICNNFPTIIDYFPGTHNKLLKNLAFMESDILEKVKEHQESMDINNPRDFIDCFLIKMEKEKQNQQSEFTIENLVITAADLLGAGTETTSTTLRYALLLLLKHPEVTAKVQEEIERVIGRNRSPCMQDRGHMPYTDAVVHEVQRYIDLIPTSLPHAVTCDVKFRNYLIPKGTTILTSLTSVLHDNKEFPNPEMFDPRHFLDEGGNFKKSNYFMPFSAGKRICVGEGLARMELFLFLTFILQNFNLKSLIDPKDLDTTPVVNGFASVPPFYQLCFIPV
# Procedure, shortened: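 5nM enzyme + 10uM Luciferin-H EGE (=KM), 50mM KPO4; cpd pin-transferred, 10 min 37C; NADPH regen, 60 min 37C; stopped w/ luciferin detection reagent, 20 min; luminescence. Normalized to 57uM ketoconazole (AC100).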
# [9] = target: Cytochrome P450 3A4 (Homo sapiens) (UniProt P08684); test: qHTS Assay for Activators of Cytochrome P450 3A4 (AID 885); further: nearly all actives have a fitted effect of over 65% in size
# Procedure, shortened: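 Luminescent readout of luciferin formed from 25 uM Luciferin-PPXE (KM level) by 20 nM CYP3A4 in 200 mM KPO4, with 60 min NADPH-driven reaction at room temperature after 10 min compound exposure. Ketoconazole (57 uM) defined 100% inhibition.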
structure (smiles),measurement,setting,value
CC#C[C@H](C)[C@@H](OCOC)[C@H](C[C@H](C)Cc1cc(Br)cc(OCc2ccccc2)c1OC)OC,Potency,[1],1510 nM (active)
same,Potency,[2],1690 nM (active)
same,Potency,[3],inactive
C=CCN=C1NC(c2cccc(F)c2)C(C(=O)OC)=C(C)N1Cc1ccccc1 (configuration not stated),Potency,[1],inactive
same,Potency,[4],inactive
same,Potency,[5],inactive
same,Potency,[3],inactive
CC(C)[C@@H](OCc1ccccc1)[C@H](C)C=NOC[C@@H](C)[C@H](OCc1ccccc1)C(C)C,Potency,[1],inactive
same,Potency,[2],inactive
same,Potency,[5],inactive
same,Potency,[3],inactive
CCN1C(=O)N(S(=O)(=O)c2ccc(C)cc2)C(c2ccccc2)C(C(=O)OC)=C1C (configuration not stated),Potency,[1],inactive
same,Potency,[4],inactive
same,Potency,[5],inactive
same,Potency,[3],inactive
CC(C)=CCN1C(=O)[C@@]2(CC(C)=C[C@@H](COCc3ccccc3)O2)c2ccccc21,Potency,[1],inactive
same,Potency,[4],1900 nM (active)
same,Potency,[5],inactive
same,Potency,[3],inactive
COC(=O)c1ccc(CN2C(=O)[C@]3(OCCC=C[C@@H]3C)c3ccccc32)cc1,Potency,[1],inactive
same,Potency,[2],inactive
same,Potency,[5],inactive
same,Potency,[3],inactive
COC(=O)[C@]1(CC=Cc2ccccc2)C=C[C@@H](C)[C@H](c2ccccc2Br)N1C(=O)C(F)(F)F,Potency,[1],1690 nM (active)
same,Potency,[2],1900 nM (active)
same,Potency,[3],inactive
CC1=C2[C@H](O)[C@H]([C@@H](C)C(=O)NCCC(C)C)CC[C@@]2(C)C=CC1=O,Potency,[1],inactive
same,Potency,[4],inactive
same,Potency,[5],inactive
same,Potency,[3],inactive
COC(=O)C1(C(=O)OC)C[C@@H]2CON=C2[C@@H]1c1ccccc1,Potency,[1],inactive
same,Potency,[2],inactive
same,Potency,[5],inactive
same,Potency,[3],inactive
CC(C)[C@@H](OCc1ccccc1)[C@H](C)CON=C1[C@H]2CCn3c(=O)n(-c4ccccc4)c(=O)n3[C@@H]2[C@H](O)[C@@H]2O[C@H]12,Potency,[1],inactive
same,Potency,[2],inactive
same,Potency,[3],inactive
CCN1C(=NCc2cccc(C(F)(F)F)c2)NC(c2cccc(F)c2)C(C(=O)OC)=C1C (configuration not stated),Potency,[1],757 nM (active)
same,Potency,[2],inactive
same,Potency,[3],inactive
CC1(OC(=O)C2CCCC2)C(=O)C=C2C=C(c3ccsc3)N(C3CCCCC3)C=C2C1=O (configuration not stated),Potency,[1],inactive
same,Potency,[4],inactive
same,Potency,[5],inactive
same,Potency,[3],inactive
COC(=O)C1=C(C)N(Cc2ccccc2)C(=O)NC1c1cccc(C(F)(F)F)c1 (configuration not stated),Potency,[1],inactive
same,Potency,[2],inactive
same,Potency,[5],inactive
same,Potency,[3],inactive
CC(C)(C)OC(=O)N1CCC[C@@H]1C(O)(c1ccccc1)c1ccccc1,Potency,[1],inactive
same,Potency,[4],inactive
same,Potency,[5],inactive
same,Potency,[3],inactive
COC(=O)[C@H]1O[C@@H](c2c(OC)c(OC)c(C)c(OC)c2OC)[C@H](C)[C@@H](O)[C@@H]1C,Potency,[1],inactive
same,Potency,[2],inactive
same,Potency,[5],inactive
same,Potency,[3],inactive
CC1(C)CC(=O)C2=C(C1)O[C@@]1(c3ccsc3)Cc3cc(C#N)ccc3[C@H]2O1,Potency,[1],inactive
same,Potency,[2],inactive
same,Potency,[5],inactive
same,Potency,[3],inactive
COC(=O)C(C(=O)OC)[C@@H]1O[C@@]23COC=C[C@]2(C)[C@@H]3c2ccccc21,Potency,[1],inactive
same,Potency,[2],inactive
same,Potency,[5],inactive
same,Potency,[3],inactive
COc1cccc([C@@H]2Oc3ccc(OC)cc3C[C@@H]2OC(=O)N[C@H]2CCCc3ccccc32)c1,Potency,[1],inactive
same,Potency,[4],1510 nM (active)
same,Potency,[5],inactive
same,Potency,[3],inactive
COC(=O)C1=C(C(=O)OC)[C@@H]2N(C)c3ccc(OC)cc3[C@@]23C[C@@H](C(=O)OC)N(C(=O)NCCBr)C3=N1,Potency,[1],2130 nM (active)
same,Potency,[2],2130 nM (active)
same,Potency,[3],inactive
C=CCOC(=O)N[C@H](c1ccccc1)[C@H](C)C=CCC(=O)OC,Potency,[1],inactive
same,Potency,[4],inactive
same,Potency,[5],inactive
same,Potency,[3],inactive
CCN1C(=NCc2cccc(C(F)(F)F)c2)NC(c2cccc(C(F)(F)F)c2)C(C(=O)OC)=C1C (configuration not stated),Potency,[1],95.3 nM (active)
same,Potency,[2],inactive
same,Potency,[5],757 nM (active)
same,Potency,[3],inactive
C=CC[C@@H]1C=C[C@H](ON=C(C)CCN2CCCc3nc(C)c(C)cc32)[C@H](CO)O1,Potency,[1],1900 nM (active)
same,Potency,[2],2510 nM (active)
same,Potency,[3],inactive
COC(=O)CCCC1=CC2=C(c3ccccc3)C(=O)C(C)(OC(=O)C3CCCC3)C(=O)C2=CN1c1ccc(OC)cc1 (configuration not stated),Potency,[1],inactive
same,Potency,[4],inactive
same,Potency,[5],inactive
same,Potency,[3],inactive
Cc1ccccc1Nc1oc(-c2ccccc2)nc1-c1ccccc1,Potency,[1],1900 nM (active)
same,Potency,[2],1690 nM (active)
same,Potency,[3],inactive
COc1cccc([C@@H]2Oc3ccc(OC)cc3C(=O)[C@@H]2OC(=O)Nc2cc(OC)c(OC)c(OC)c2)c1,Potency,[1],inactive
same,Potency,[2],inactive
same,Potency,[5],inactive
same,Potency,[3],inactive
C=CC(=O)N1C(=O)c2ccccc2S1(=O)=O,Potency,[1],inactive
same,Potency,[2],inactive
same,Potency,[5],inactive
same,Potency,[3],2990 nM (active)
CC(C)=CCCC(C)=CCN1C(=O)[C@]2(O[C@H](COc3ccccc3)CC3=CCCC32)c2c(Br)cccc21 (some centres not stated),Potency,[1],1510 nM (active)
same,Potency,[2],1690 nM (active)
same,Potency,[3],inactive
Cc1c(O)c(=O)ccn1Cc1ccccc1,"activity change, negative = inhibition",[6],-0.343% [at 11.4 µM]
same,"activity change, negative = inhibition",[7],-6.33% [at 11.4 µM]
same,"activity, negative = inhibition",[8],38.4% [at 11.4 µM]
same,Potency,[1],inactive
same,Potency,[4],inactive
same,Potency,[3],inactive
CC1(OC(=O)c2ccc(Cl)nc2)C(=O)C=C2C=C3CCCN3C=C2C1=O (configuration not stated),Potency,[1],inactive
same,Potency,[4],inactive
same,Potency,[5],inactive
same,Potency,[3],inactive
CCCCc1nc2c(c3c1C[C@H](C)OC3)CN(S(=O)(=O)c1ccccc1C(=O)OC)CC2,Potency,[1],inactive
same,Potency,[4],inactive
same,Potency,[5],inactive
same,Potency,[3],inactive
C[C@H]1COC(=O)[C@H](Cc2ccccc2)NC(=O)[C@@H](C)COC(=O)[C@H](Cc2ccccc2)NC1=O,"activity change, positive = activation",[9],-42.5% [at 11.4 µM]
same,Potency,[1],inactive
same,Potency,[4],inactive
same,Potency,[5],inactive
same,Potency,[3],inactive
COC(=O)C1=C(C(=O)OC)[C@@H]2N(CC=C(C)C)c3ccccc3[C@@]23CCC(=O)N(Cc2cccc(C(F)(F)F)c2)C3=N1,Potency,[1],849 nM (active)
same,Potency,[2],2940 nM (active)
same,Potency,[3],inactive
